# Compound activity (PubChem)
# This is a sample that favours compounds with a hit; in the whole collection about 4.7% have one here.
# Calb FLC: C. albicans growth modulation with fluconazole; C. albicans CaCi-2 (fluconazole-resistant clinical isolate) + fluconazole, Alamar Blue growth, 48 h; growth inhibition, % (no concentration beside the values); 0.57% of 300,000 active;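 active means growth inhibition above about 58% in most replicates, limit read from the data, passing the limit was not always enough; inconclusive means exactly half the replicates above a set limit; inactive means most replicates below a set limit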;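 further: all wells also contain fluconazole at 8 µg/ml as a sub-toxic cotreatment; 0% = median of DMSO wells and 100% = median of geldanamycin control wells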
# SKKanGAS inh: SKKanGAS growth inhibition | S. pyogenes SKKanGAS, kanamycin growth, BacTiter-Glo, 6 h | inhibition, % at 7.5 µM | 1.3% of 300,000 active;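 active means mean replicate score, as percent of positive control median, at least 50; inconclusive means mean below 50 but one replicate at or above 50; inactive means mean and every replicate below 50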;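 further: strain carries kanamycin resistance gene driven by streptokinase promoter and grows in 40 µg/ml kanamycin; loss of luminescence reflects streptokinase promoter inhibition or plain growth inhibition; 0% = median of DMSO wells and 100% = positive control at its reference dose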
# tim23-1 inh: inhibits growth of tim23-1 mutant yeast | S. cerevisiae tim23-1 growth, BacTiter-Glo luminescence, 24 h | inhibition, % at 20 µM | 1.3% of 330,000 active;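 active means growth inhibition of the mutant yeast at or above 50%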;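 further: temperature-sensitive mutant grown at 25 °C; plate controls were DMSO-treated mutant yeast for no effect and medium wells lacking yeast for full effect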
# TIM10 inh: growth inhibitors of TIM10 yeast strain | S. cerevisiae TIM10 strain growth, BacTiter-Glo luminescence, 24 h | inhibition, % at 10 µM | 1.4% of 330,000 active | AID 463195;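 active means inhibition of 40% or more at the single tested concentration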;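 further: wild-type TIM10 isogenic control strain grown at permissive 25 °C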
# tim10-1 inh: inhibits growth of tim10-1 mutant yeast; S. cerevisiae tim10-1 ts strain growth, BacTiter-Glo, 24 h; inhibition, % at 20 µM; 2.2% of 330,000 active; AID 463190;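 active means inhibition of at least 40%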;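 further: mutant grown at 25 °C; 0% = DMSO wells with yeast and 100% = wells holding no yeast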
# PfHsp90 set2: inhibits growth of yeast expressing Plasmodium falciparum Hsp90; 0.32% of 310,000 active; inhibition, % at 9.4 µM; S. cerevisiae expressing PfHsp90, BacTiter-Glo ATP, 48 h; yeast lacking PDR1 and PDR3 efflux regulators;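 active means every replicate shows inhibition above about 80%, whatever the replicate mean, limit read from the data; inconclusive means mean inhibition reaches the set limit but some replicate falls short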;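 further: 0% = DMSO neutral controls and 100% = 20 µM radicicol positive controls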
# TIM10 conf: TIM10 yeast growth inhibition, confirmed. shares compounds with TIM10 inh. S. cerevisiae tim10 strain growth, BacTiter-Glo luminescence, 24 h. 63% of 4,600 active. inhibition, % at 10 µM;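 active means inhibition of yeast growth at or above a set limit in either of two replicates at 10 µM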;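 further: this counterscreen used the strain with wild-type TIM10; 0% = yeast with DMSO and 100% = medium wells lacking yeast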
# Starred values were filed as active, the others as inactive; u = inconclusive; x = no result given.
SMILES,Calb FLC,SKKanGAS inh,tim23-1 inh,TIM10 inh,tim10-1 inh,PfHsp90 set2,TIM10 conf
CC(C)C[C@H](NC(=O)c1nc[nH]c1C(=O)NCC(=O)OC(C)(C)C)C(=O)OC(C)(C)C,29,9,25,13,9,30,x
CC1CCc2c(C(=O)Nc3nccs3)csc2C1 (stereo not drawn),-7,-9,43,43*,34,-36,43*
S=C(NCc1ccco1)Nc1ccc(Cl)cc1,0,7,14,-5,5,-8,x
CC(NC(=O)c1cc(-c2ccncc2)nc2ccc(Br)cc12)C1CCCO1 (stereo not drawn),-3,10,22,15,20,1,x
Cc1ccc2oc(=O)c3cc(C(=O)NCCCN4CCCCCC4)sc3c2c1,17,2,9,17,13,5,x
COc1ccccc1OC(=O)c1cc2ccccc2oc1=O,-12,5,26,-4,8,-5,x
O=C(/C=C/c1cc(Br)ccc1O)c1ccco1,93*,-14,-86,66*,-130,101*,80*
CCN(C(=O)Cn1c(=O)n2nc(CCn3nc(C)cc3C)nc2c2ccccc21)c1cccc(C)c1,x,x,44,48*,36,-14,45*
COc1ccc(N2CCN(C(=O)c3ccc(Oc4ccc(C(F)(F)F)cn4)cc3)CC2)cc1,-9,1,26,44*,24,4,41*
Cc1cc2occ(CC(=O)NC3=NCCS3)c2cc1C(C)C,-8,65*,4,40*,33,6,37*
COc1ccc(-c2cn3cc(C)ccc3n2)cc1F,u,-18,36,61*,27,18,57*
C/C(=N\NC(=S)Nc1ccccc1C)c1cc2ccccc2o1,26,13,33,42*,25,-28,22
Cc1cccc(OCC(O)CN2CCN(c3ccccn3)CC2)c1C (stereo not drawn),-4,-6,-6,98*,-6,-29,1
CC(C)c1ccccc1NC(=S)NC1CCCCC1,-7,7,14,46*,37,-2,25
Cc1ccc(C2=NS(=O)(=O)N(C)C(C(=O)Nc3ccc(F)cc3F)=C2)cc1,-8,2,-7,4,5,17,x
COc1ccc(CN2CCC(n3nccc3NC(=O)c3cccc(F)c3)CC2)cc1O,-3,8,12,6,13,1,x
CCOC(=O)C1=C(N)Oc2ccc3ccccc3c2C1c1cccnc1 (stereo not drawn),-54,7,11,46*,27,-4,-6
COc1cccc2cc(-c3nc4ccccc4[nH]3)c(=O)oc12,2,-2,14,54*,-31,28,36*
O=C(O)c1cccnc1Nc1cccc(C(F)(F)F)c1,x,5,19,4,12,-17,x
Cc1ccc(-c2[nH]nc3c2C(c2ccoc2)C(C#N)=C(N)O3)cc1C (stereo not drawn),5,-4,42,41*,39,26,30
N#CC(Nc1ccccc1)c1ccccc1OCc1ccccc1 (stereo not drawn),0,7,32,42*,18,x,15
CN(C)S(=O)(=O)c1cccc(NC(=S)NC(=O)C2CCCCC2)c1,14,-7,43,41*,24,34,35*
O=C(CCl)c1ccc2c(c1)CCN2C(=O)C1CC1,u,-16,-7,60*,9,x,74*
CCC(C)c1ccc(S(=O)(=O)N2CCN(C(=O)c3ccc(Cl)c(S(=O)(=O)N4CCOCC4)c3)CC2)cc1 (stereo not drawn),x,x,x,x,x,3,x
CCNc1ncnc2[nH]ncc12,x,x,x,x,x,-29,x
SMILES,Calb FLC,SKKanGAS inh,tim23-1 inh,TIM10 inh,tim10-1 inh,PfHsp90 set2,TIM10 conf
NNc1nc(Nc2ccc([N+](=O)[O-])cc2)nc(N2CCCCCC2)n1,17,82*,42,97*,33,-10,25
O=[N+]([O-])CC(c1ccccc1)c1c[nH]c2ccccc12 (stereo not drawn),0,10,39,45*,19,x,55*
CCOC(=O)Nc1cccc(OCC(=O)Nc2ccccc2OC)c1,21,-6,46,42*,34,-15,15
Cc1ccc(NS(=O)(=O)c2ccc(NC(=O)c3ccc(Br)o3)cc2)c(C)c1,11,44,17,42*,26,x,2
CC(CC(=O)N1CCc2ccccc21)n1cccn1 (stereo not drawn),-23,-2,1,-1,4,-13,x
Cc1ccc(C)c(N2CCN(C(=O)C3CCN(S(=O)(=O)c4cccc5nsnc45)CC3)CC2)c1,-40,7,-1,40*,36,-10,32*
CCCCCC(=O)Nc1ccc(-c2csc(N)n2)cc1,-48,7,7,43*,-5,x,12
CC(C)N(Cc1ccccc1)C(=S)NC(=O)C1(C)CC1(Cl)Cl (stereo not drawn),-9,1,19,41*,33,-8,33*
CCOc1ccc(NC(=S)NC23CC4CC(CC(C4)C2)C3)cc1,-7,-3,-8,-4,-3,32,x
CCCCCCn1cnc2c(oc3nc4c(cc32)CCCC4)c1=O,-26,-15,11,43*,9,0,-2
Cc1ccc(C(=O)NCC(=O)Nc2ccncc2)s1,-5,-3,4,-15,-11,32,x
Cc1c(CCOC(=O)CC23CC4CC(CC(C4)C2)C3)sc[n+]1CC(=O)c1ccccc1,56,15,16,3,5,27,x
CC(NC(=S)Nc1ccc(OC(F)F)c(Cl)c1)C(C)(C)C (stereo not drawn),3,27,30,51*,38,13,38*
COc1cccc(C2NC(=O)c3ccccc3O2)c1OC (stereo not drawn),-11,-6,14,4,21,x,x
O=C(COc1ccccc1)NCC(c1ccco1)N1CCN(c2ccccc2F)CC1 (stereo not drawn),3,-1,31,39,40,x,x
O=C(Oc1c(Br)cc(C(=S)N2CCOCC2)cc1Br)c1ccc(Cl)cc1,-2,4,27,35,31,-41,x
COc1ccc(C2=NOC(Cn3nc(-c4ccccc4)cc3C(=O)NCc3ccccc3OC)C2)cc1 (stereo not drawn),x,x,22,-6,22,-17,x
O=C(Nc1ccc(S(=O)(=O)N2CCCCCC2)cc1)c1ccco1,-35,-7,46,48*,34,x,23
C/C=C(/C)C(=O)OC1c2c(ccc3ccc(=O)oc23)OC(C)(C)C1OC(C)=O (stereo not drawn),1,3,34,42*,39,28,2
CCOc1ccc(S(=O)(=O)N2CCN(C(=O)C3CCC3)CC2)cc1,-2,-3,16,6,4,-6,x
Cc1ccc(OCc2cc(C(=O)NC3CCc4ccccc43)no2)cn1 (stereo not drawn),u,-7,7,-10,-6,-2,x
